Rows were chosen to be rich in hits. Some 1.1% of all compounds tested hit in one or more screens of this group.
SRC2 inh – inhibits human steroid receptor coactivator 2. Q15596. HEK293 GAL4-SRC2 luciferase reporter, luminescence. inhibition, % at 9 µM. 0.17% of 370,000 active;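 active = inhibition above the mean inhibition of all tested compounds plus 3 SD, set per campaign, cut at about 52% in these data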
GalR3 antag – blocks the human galanin receptor 3; O60755; HEK293 GalR3-CNG cAMP membrane potential fluorescence; galR3 body fused to GalR1 C-terminus; inhibition, % at 3 µM; 0.44% of 360,000 active;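 active = inhibition above the screen-wide average plus 3 SD, cut at about 13% in these data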;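 also: forskolin and galanin both at EC90 stimulate the cells; cAMP rise reported by CNG channel membrane potential dye signal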
NCOA3 inh – human NCOA3 inhibition. AID 588352. 0.17% of 360,000 active. inhibition, % at 3.6 µM. Q9Y6Q9. HEK293 GAL4-SRC3 luciferase reporter, luminescence;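 active = inhibition above a per-campaign cutoff, the mean of all compounds plus 3 SD, cut at about 60% in these data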;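 also: higher means less SRC3-driven luciferase light from the GAL4 reporter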
NCOA1 inh – inhibits human SRC1 coactivator. HEK293 GAL4-SRC1 luciferase reporter, luminescence. AID 588354. 0.12% of 360,000 active. Q15788. inhibition, % at 3.6 µM;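 active = inhibition above the campaign mean plus 3 SD, with each screening campaign given its own cutoff, cut at about 60% in these data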
LRH-1 inv ag – inverse agonists of human LRH-1 (NR5A2). 0.13% of 360,000 active. HEK293T StAR-luciferase reporter, LRH-1 transfected, 24 h. inhibition, % at 3.6 µM;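 active = inhibition above the mean inhibition of all tested compounds plus 3 SD, cut at about 73% in these data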
NR2F2 inh – inhibitors of human COUP-TFII (NR2F2); 0.7% of 370,000 active; inhibition, % at 8.6 µM; P24468; HEK293T NGFI-A luciferase reporter, luminescence;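 active = inhibition above a per-plate cutoff, mean inhibition of test wells between control levels plus 3 SD, cut at about 38% in these data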;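 also: cells cotransfected with COUP-TFII expression vector driving the NGFI-A reporter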
Target sequence (P24468 whole entry, looked up): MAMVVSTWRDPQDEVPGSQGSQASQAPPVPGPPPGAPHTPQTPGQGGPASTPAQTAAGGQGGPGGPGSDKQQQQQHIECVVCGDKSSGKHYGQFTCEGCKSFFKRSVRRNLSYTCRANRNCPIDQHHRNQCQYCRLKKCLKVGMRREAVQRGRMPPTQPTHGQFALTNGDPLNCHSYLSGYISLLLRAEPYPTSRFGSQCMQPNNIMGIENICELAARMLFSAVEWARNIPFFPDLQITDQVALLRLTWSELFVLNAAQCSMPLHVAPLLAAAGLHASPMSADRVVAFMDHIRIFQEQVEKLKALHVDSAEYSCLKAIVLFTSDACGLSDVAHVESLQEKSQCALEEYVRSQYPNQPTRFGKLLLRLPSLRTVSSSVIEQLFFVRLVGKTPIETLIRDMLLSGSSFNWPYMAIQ
VP16 Luc counter – counter-screen for COUP-TFII antagonists: inhibitors of VP16; inhibition, % at 8.5 µM; AID 687007; HEK293 Gal4-VP16 luciferase reporter, luminescence; 25% of 2,500 active; shares compounds with NR2F2 inh; in the data active = inhibition above about 13%
NR2F2 inh conf – COUP-TFII (NR2F2) inhibition, confirmation assay. AID 687008. HEK293 NGFI-A luciferase reporter, luminescence. inhibition, % at 8.5 µM. shares compounds with NR2F2 inh. 45% of 2,500 active;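 active = mean inhibition over three repeats above a set limit taken from the earlier primary screen, cut at about 38% in these data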
Of the large screens only hits and unclear results are named; the others gave an inactive call (follow-up assays come after a bar, where shown).

CCOC(=O)CC[C@@H]1CC[C@]2(CCCN(Cc3cccnc3)C2)O1	none (no result: GalR3 antag, NCOA3 inh, NCOA1 inh, LRH-1 inv ag)
CC1CC2(C)C(=CC1=O)CCC1C3CCC(C)(O)C3(C)CC3OC312 (centres undefined)	none
CCCOC(=O)c1ccc(-[n+]2c(-c3ccccc3)cc(-c3ccccc3)cc2-c2ccccc2)cc1	NR2F2 inh 55 | VP16 Luc counter 23 | NR2F2 inh conf 48
COC1CC2C=C(C)C=CC=CC(=O)NC(c3ccccc3)CC=CCCC(O)CC(=O)C2=C1O (centres undefined)	NCOA3 inh 78, LRH-1 inv ag 99, NR2F2 inh 72 | VP16 Luc counter 50 | NR2F2 inh conf 73
CCCCN1CCN(C(=O)COc2cc(=O)n(C)c3ccccc23)CC1	none (no result: GalR3 antag, NCOA3 inh, NCOA1 inh, LRH-1 inv ag)
CC1(C)C(C(=O)N2CCN(c3ccc(Cl)cc3)CC2)C1(C)C	none
COc1cc2c(c3oc4cccc(O)c4c(=O)c13)[C@@H]1C=CO[C@@H]1O2	none (no result: GalR3 antag, NCOA3 inh, NCOA1 inh, LRH-1 inv ag)
O=C(CNCc1c(F)cccc1F)N1CCC2(CC1)OCCO2	none (no result: GalR3 antag, NCOA3 inh, NCOA1 inh, LRH-1 inv ag)
CC(=O)OC1CC(OC2C(O)CC(OC3C(O)CC(OC4CCC5(C)C(CCC6C5CC(O)C5(C)C(C7=CC(=O)OC7)CCC65O)C4)OC3C)OC2C)OC(C)C1OC1OC(CO)C(O)C(O)C1O (centres undefined)	SRC2 inh 61, NCOA3 inh 90, NCOA1 inh 87, LRH-1 inv ag 103, NR2F2 inh 79 | VP16 Luc counter 52 | NR2F2 inh conf 76
COC(=O)C1C(c2ccc(C)cc2)CC2CCC1N2C (centres undefined)	none (no result: NCOA3 inh, NCOA1 inh, LRH-1 inv ag)
C=C1C(=O)C(C)=C2C(=O)N3Cc4[nH]c5ccccc5c4CC3(C(=O)OC)C12 (centres undefined)	none (no result: GalR3 antag, NCOA3 inh, NCOA1 inh, LRH-1 inv ag)
COc1ccc(C(CC(=O)c2ccc3c(c2)OCO3)c2c(O)c3ccccc3oc2=O)cc1OC (centres undefined)	none
NC(Cc1ccc(N(CCCl)CCCl)cc1)C(=O)O (centres undefined)	none (no result: GalR3 antag, NCOA3 inh, NCOA1 inh, LRH-1 inv ag)
CCC1CN2CCc3cc(OC)c(OC)cc3C2CC1CC1NCCc2c1[nH]c1ccc(O)cc21 (centres undefined)	SRC2 inh 69, NCOA3 inh 95, NCOA1 inh 96, LRH-1 inv ag 98, NR2F2 inh 91 | VP16 Luc counter 24 | NR2F2 inh conf 90
CC12CC[C@H]3[C@@H](CCC4(O)C[C@H](O)CCC34/C=N/NC(=O)c3ccccc3[N+](=O)[O-])C1(O)CCC2C1=CC(=O)OC1 (some centres undefined)	none
N#Cc1ccc(C(=O)N2Cc3cnnn3-c3ccccc3C2C#N)cc1 (centres undefined)	none
CN(c1ccc(OCC(=O)N2CCN(C/C=C/c3ccccc3)CC2)cc1)S(=O)(=O)c1cccs1	NR2F2 inh 38 | VP16 Luc counter inactive | NR2F2 inh conf 38
C[C@]12CC[C@H](O)C[C@H]1CC[C@@H]1[C@@H]2CC[C@]2(C)[C@@H](C3=CC(=O)OC3)CC[C@]12O	GalR3 antag 26, NCOA3 inh 85, NCOA1 inh 83, LRH-1 inv ag 102, NR2F2 inh 77 | VP16 Luc counter 47 | NR2F2 inh conf 74
CC12CCC(O)CC1CCC1C2CCC2(C)C(C3=CC(=O)OC3)CCC12O (centres undefined)	GalR3 antag 30, NCOA3 inh 84, NCOA1 inh 82, LRH-1 inv ag 99, NR2F2 inh 72 | VP16 Luc counter 45 | NR2F2 inh conf 72
O=C(Nc1ccc(OC(=O)N2CCCCC2)cc1)N1CCOCC1	SRC2 inh 84, NR2F2 inh 78 | VP16 Luc counter 29 | NR2F2 inh conf inactive
CCN1/C(=C/C=C/C2=[N+](CC)c3ccccc3C2(C)C)C(C)(C)c2ccccc21	NCOA3 inh 82, NCOA1 inh 72, LRH-1 inv ag 98, NR2F2 inh 92 | VP16 Luc counter 42 | NR2F2 inh conf 90
CC1CCC/C=C/C2CC(O)CC2C(O)/C=C/C(=O)O1 (centres undefined)	LRH-1 inv ag 77, NR2F2 inh 59 | VP16 Luc counter inactive | NR2F2 inh conf inactive
CC(=O)OC1CCC2(/C=N/O)C(=CCC3C4CCC(=O)C4(C)CCC32)C1 (centres undefined)	none
O=c1[nH]c2ccccc2n1C1CCN(C(c2ccccc2OC(F)(F)F)c2nnnn2Cc2ccccc2)CC1 (centres undefined)	NR2F2 inh 42 | VP16 Luc counter 15 | NR2F2 inh conf inactive
CNC(=O)Nc1ccc(C(=O)N/N=C\C23CC[C@@H](O)CC2(O)CC[C@@H]2[C@@H]3CCC3(C)C(C4=CC(=O)OC4)CCC23O)cc1 (some centres undefined)	none
COC1C(O)C(C)OC(OC2CCC3(C)C(CCC4C3C(O)CC3(C)C(C5=CC(=O)OC5)CCC43O)C2)C1O (centres undefined)	SRC2 inh 58, GalR3 antag 28, NCOA3 inh 90, NCOA1 inh 87, LRH-1 inv ag 101, NR2F2 inh 77 | VP16 Luc counter 54 | NR2F2 inh conf 79
C=C(C=O)CC1CC(O)[C@]2(C)OC3CC4OC5C[C@]6(C)O[C@]7(C)CCC8OC9C[C@]%10(C)OC%11C(C)=CC(=O)OC%11CC%10OC9C[C@@H](C)C8OC7CC6O[C@]5(C)C/C=C\C4OC3CC2O1 (some centres undefined)	NR2F2 inh 76 (no result: SRC2 inh, GalR3 antag, NCOA3 inh, NCOA1 inh, LRH-1 inv ag) | VP16 Luc counter inactive | NR2F2 inh conf inactive
Cc1ccc(-c2cc(-c3ccc(C)cc3)[n+](-c3ccc(C(=O)O)cc3)c(-c3ccc(C)cc3)c2)cc1	none
C[C@]12CC[C@H](O)C[C@H]1CC[C@@H]1[C@@H]2C[C@@H](O)[C@]2(C)[C@@H](C3=CC(=O)OC3)CC[C@]12O	NCOA3 inh 75, LRH-1 inv ag 103, NR2F2 inh 81 | VP16 Luc counter 29 | NR2F2 inh conf 58
C[C@H](NC(=O)OCc1ccccc1)C(=O)NC(Cc1ccccc1)P(=O)(Oc1ccccc1)Oc1ccccc1 (some centres undefined)	none (no result: GalR3 antag, NCOA3 inh, NCOA1 inh, LRH-1 inv ag)
Cc1cccc(C(C)c2cnc[nH]2)c1C (centres undefined)	none (no result: GalR3 antag, NCOA3 inh, NCOA1 inh, LRH-1 inv ag)
C=C1C(=O)O[C@H]2[C@H]1[C@H](OC(=O)CC(=O)O[C@@H]1C[C@@H](C)[C@@H]3C=CC(=O)[C@@]3(C)[C@H]3OC(=O)C(=C)[C@H]13)C[C@@H](C)[C@H]1C=CC(=O)[C@]12C	none
CCCOc1ccccc1OCC(=O)N1CCN(CC(=O)N2CCOCC2)CC1	none

High-throughput results from PubChem.
